# Experimental data: PubChem BioAssay
# Inconclusive results are not listed. Active and inactive are the calls of the source.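 Rule for the calls, unless noted: active = viability increase at or above a cutoff of the median across tested compounds plus 3 SD (cut at about 8.5% in these data, passing the limit was not always enough); inconclusive = some gains above the cutoff, reason not given; inactive = the rest.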
# Experiments:
# [1] = Her2 expression decrease, cell viability multiplex – SKBR3 breast tumor cells, AlphaScreen, ATP viability, primary screen (AID 461;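 active = Her2 level under about 52% in both replicate screens, with viability over 70% of control, limit read from the data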;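 for Her2 level: lower value means less Her2 protein in the cells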;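 for viability: percent of carrier control wells set as 100% viability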); conditions: SKBR3 Her2 protein level, 18-24 h, measured here: SKBR3 viability, ATP luminescence, at 10 µM
# [2] = biological target: Receptor tyrosine-protein kinase erbB-2 (Homo sapiens) (UniProt P04626); experiment: as above; conditions: 18-24 h, at 10 µM, stronger effect = lower value
# [3] = reduced viability of SK-BR-3 breast cancer cells – cell-based, 24 h, human, pilot screen (AID 572;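 active = viability at or below 10% of carrier control in both of two separate runs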;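 note: compound exposure lasted between 18 and 24 h rather than exactly 24 h; 100% = carrier-treated control wells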); conditions: SK-BR-3 viability, CellTiter-Glo luminescence, at 10 µM, stronger effect = lower value
# [4] = HUVEC growth inhibition – cell-based, human, primary screen (AID 575;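 active = viability at or below 30% in both replicate assays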;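 note: 100% = median of untreated cell wells with 0.1% DMSO on each plate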); conditions: HUVEC proliferation, CellTiter-Glo luminescence, 72 h; at 10 µM; stronger effect = lower value
# [5] = H69AR cell proliferation blockers – human, duplicate replicates, primary screen (AID 580;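 active = viability at or under a set limit in both replicates, limit being median viability minus 3 SD, cut at about 48% in these data, passing the limit was not always enough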;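 note: 100% = mean luminescence of untreated wells and 0% = no signal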); conditions: H69AR lung tumor cells viability, ATP luminescence, 72 h; at 10 µM; stronger effect = lower value
# [6] = MRP1 drug-resistance reversers in H69AR cells – cell-based, doxorubicin co-treatment, pilot screen (AID 601;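 active = viability loss from added drug above about 55%, and viability with drug at most 40%, in both replicates, limit read from the data, passing the limit was not always enough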); conditions: CellTiter-Glo, 72 h, at 10 µM; for differential viability (reversal): stronger effect = higher value
# [7] = yeast transport mutant growth inhibition pilot in 384-well plates, post-Golgi transport modulator project (AID 636; in the data active = inhibition above about 31%); conditions: absorbance 615 nm, about 18 h, stronger effect = higher value
# [8] = growth suppression of yeast trafficking mutant, preliminary HTS, modulators of trafficking downstream of Golgi apparatus project, 1536-format plate, OD 615 nm (AID 637; in the data active = inhibition above about 30%); conditions: yeast transport mutant growth, absorbance 615 nm, 18 h; stronger effect = higher value
# [9] = S. cerevisiae growth inhibition in permissive medium (OD615), pilot counter-assay for S. cerevisiae lifespan shortening project, permissive growth control (AID 705;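 active = growth inhibition above 25% in both replicates, a cutoff set 3 SD above the mean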); conditions: OD615, 24 h, at 10 µM, stronger effect = higher value
# [10] = S. cerevisiae growth inhibition in restrictive medium, OD615, pilot screen, restrictive growth control, yeast lifespan reduction project (AID 706;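 active = growth inhibition above a set limit, 3 SD over mean compound inhibition, in both replicates, cut at about 43% in these data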;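 note: modified DeaD lifespan yeast strain shifted to restrictive glucose medium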); conditions: OD615, 48 h, at 10 µM, stronger effect = higher value
# [11] = doxorubicin toxicity protection in MRP-1 cells – H69AR cells, CellTiter-Glo, duplicate, MRP-1 activator project, pilot screen (AID 807); conditions: H69AR viability with doxorubicin, CellTiter-Glo luminescence; at 10 µM; stronger effect = higher value;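 note: compound pretreatment 18-22 h then 72 h combined with doxorubicin; 0% = doxorubicin alone and 100% = vehicle without doxorubicin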
# [12] = viability of HCT116 without oncogenic beta-catenin – human colon tumor cells, pilot screen (AID 823;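 active = cell viability at or below a set limit in both duplicate runs, the limit being the all-compound median minus 4 SD, cut at about 23% in these data, passing the limit was not always enough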;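 note: 0% = wells killed by 20 µM Hyamine and 100% = untreated DMSO cell wells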); conditions: HCT116 beta-catenin knockout viability, CellTiter-Glo, 60 h; at 10 µM; stronger effect = lower value
# [13] = viability of PTEN-null HCT116 cells – cell-based, HCT116 clonal line, CellTiter-Glo, pilot screen (AID 824;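 active = viability at or below 27.92% in each of two runs, the all-compound median minus 4 SD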;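 note: 0% = 20 µM Hyamine control and 100% = vehicle cell control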); conditions: HCT116 PTEN-deleted viability, 60 h, at 10 µM, stronger effect = lower value
# [14] = RAM signaling pathway blockade in yeast – S. cerevisiae, Pdr1DBD-CYC8 efflux-inhibited sensitized strain, primary screen (AID 1298;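 active = RAM network inhibition above 8.4% in each of two replicates, 3 SD over the compound average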;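 note: 0% = DMSO untreated cells without growth and 100% = 10 µM 1-NA-PP1 full growth; higher means more yeast growth rescued from 5-FOA killing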); conditions: S. cerevisiae cbk1-as DSE1-URA3 strain, 5-FOA growth OD615, 2 d; at 50 µM; stronger effect = higher value
# [15] = RAM pathway blockade in budding yeast – dse1pr::URA3 reporter, 5-FOA selection, pilot screen (AID 869;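 active = inhibition over a set limit, the all-compound mean plus 3 SD, in both replicate runs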;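 note: 0% = DMSO wells with no growth and 100% = 10 µM 1-NA-PP1 with full growth; RAM network block rescues cells from 5-FOA so hits raise OD615 growth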); conditions: S. cerevisiae dse1pr::URA3 5-FOA growth, OD615, 2 d; at 10 µM; stronger effect = higher value; strain carries analog-sensitive mutant Cbk1 kinase
# [16] = H69AR cells + 2 uM doxorubicin, measured here: viability with 2 uM doxorubicin, stronger effect = lower value
# [17] = H69AR cells, compound alone cytotoxicity
# Sequence of Receptor tyrosine-protein kinase erbB-2 (Homo sapiens) (P04626 whole entry, looked up): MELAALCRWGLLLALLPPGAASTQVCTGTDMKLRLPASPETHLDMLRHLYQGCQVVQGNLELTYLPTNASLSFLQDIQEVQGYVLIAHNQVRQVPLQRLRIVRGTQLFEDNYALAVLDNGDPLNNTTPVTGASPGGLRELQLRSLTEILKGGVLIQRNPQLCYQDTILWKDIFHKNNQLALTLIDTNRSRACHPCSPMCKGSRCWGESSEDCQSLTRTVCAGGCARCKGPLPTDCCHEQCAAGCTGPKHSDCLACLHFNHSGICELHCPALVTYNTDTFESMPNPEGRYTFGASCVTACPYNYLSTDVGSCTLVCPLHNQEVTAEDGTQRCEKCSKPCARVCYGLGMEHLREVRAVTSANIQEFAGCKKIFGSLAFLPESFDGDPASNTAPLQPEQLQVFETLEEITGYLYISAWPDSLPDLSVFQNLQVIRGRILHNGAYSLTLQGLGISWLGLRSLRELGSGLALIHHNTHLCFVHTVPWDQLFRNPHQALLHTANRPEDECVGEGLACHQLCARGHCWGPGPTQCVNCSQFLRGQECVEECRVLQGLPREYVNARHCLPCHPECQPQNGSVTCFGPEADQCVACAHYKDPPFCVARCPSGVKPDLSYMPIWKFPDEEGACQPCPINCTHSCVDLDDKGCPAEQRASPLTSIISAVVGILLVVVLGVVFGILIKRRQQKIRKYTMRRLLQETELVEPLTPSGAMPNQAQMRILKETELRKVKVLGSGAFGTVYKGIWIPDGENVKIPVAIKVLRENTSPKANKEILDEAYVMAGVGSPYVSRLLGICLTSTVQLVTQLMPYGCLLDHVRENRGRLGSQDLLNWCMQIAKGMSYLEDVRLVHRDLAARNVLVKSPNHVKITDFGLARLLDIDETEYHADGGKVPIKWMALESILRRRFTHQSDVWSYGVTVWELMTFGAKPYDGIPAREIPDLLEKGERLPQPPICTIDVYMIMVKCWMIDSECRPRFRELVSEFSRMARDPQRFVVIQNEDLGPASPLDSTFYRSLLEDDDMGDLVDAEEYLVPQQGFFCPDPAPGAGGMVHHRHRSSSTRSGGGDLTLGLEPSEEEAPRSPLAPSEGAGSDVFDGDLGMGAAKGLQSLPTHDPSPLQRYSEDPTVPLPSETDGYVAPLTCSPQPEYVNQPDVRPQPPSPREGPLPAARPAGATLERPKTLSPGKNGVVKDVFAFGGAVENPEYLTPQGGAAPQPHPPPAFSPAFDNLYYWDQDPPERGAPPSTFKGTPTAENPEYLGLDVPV
SMILES,viability [1] [%],Her2 level [2],viability [3],viability [4],viability [5],differential viability (reversal) ([6]; H69AR cells + 2 uM doxorubicin),"viability [6, 16] [%]","viability [6, 17] [%]",inhibition [7],inhibition [8],growth inhibition [9],growth inhibition [10],viability increase [11],viability [12],viability [13],RAM network inhibition [14],inhibition [15]
COc1ccc(C(=O)Nc2nncs2)c(OC)c1,95.5,112% (inactive),95.5% (inactive),93.1% (inactive),96.9% (inactive),6.36% (inactive),90.5,96.9,-3.46% (inactive),3.33% (inactive),-4.15% (inactive),-11.7% (inactive),-0.64% (inactive),102% (inactive),93.9% (inactive),5.61% (inactive),
Cc1cc(N)n2nc(-c3ccccc3)cc2n1,95,71% (inactive),95% (inactive),57.4% (inactive),80.1% (inactive),11.5% (inactive),68.5,80.1,-1.82% (inactive),-0.33% (inactive),-14.1% (inactive),-13.9% (inactive),-3.46% (inactive),65.1% (inactive),65.3% (inactive),4.23% (inactive),1.33% (inactive)
O=c1oc2ccccc2cc1NCc1ccccc1O,90.5,82% (inactive),90.5% (inactive),79.2% (inactive),73.9% (inactive),-13.5% (inactive),87.4,73.9,-2.56% (inactive),-0.5% (inactive),-12.5% (inactive),-15.2% (inactive),-6.51% (inactive),91.2% (inactive),91.1% (inactive),1.22% (inactive),1.91% (inactive)
COc1ccc(S(=O)(=O)Nc2ccc(F)c(Cl)c2)cc1OC,97.5,93.5% (inactive),97.5% (inactive),106% (inactive),96.6% (inactive),4.3% (inactive),92.3,96.6,-2.21% (inactive),-10.2% (inactive),-15.3% (inactive),4.31% (inactive),-1.4% (inactive),86.3% (inactive),87.6% (inactive),1.81% (inactive),0.595% (inactive)
COC(=O)CN1C(=O)C(O)(CC(=O)c2ccc(C)cc2)c2cc(Br)ccc21 (configuration not stated),102,96.5% (inactive),102% (inactive),88.2% (inactive),81.6% (inactive),-11.8% (inactive),93.3,81.6,-0.27% (inactive),-1.5% (inactive),-15.5% (inactive),2.94% (inactive),-0.78% (inactive),91% (inactive),92.5% (inactive),2.87% (inactive),1.67% (inactive)
CC(=O)c1cccc(NC(=O)CCOc2ccccc2)c1,96,121% (inactive),96% (inactive),106% (inactive),98.3% (inactive),1.96% (inactive),96.3,98.3,1.04% (inactive),-12.8% (inactive),5.62% (inactive),4.36% (inactive),-1.33% (inactive),102% (inactive),95% (inactive),1.57% (inactive),1.27% (inactive)
COCCCNC(=O)c1ccc(CS(=O)(=O)c2ccc(OC)cc2)o1,104,105% (inactive),104% (inactive),95.4% (inactive),91.6% (inactive),4.5% (inactive),87.1,91.6,-4% (inactive),2.62% (inactive),-12% (inactive),-24.6% (inactive),-1.48% (inactive),98.6% (inactive),91% (inactive),1.46% (inactive),0.405% (inactive)
CC(C)C(C(=O)Nc1ccc2c(c1)OCCO2)N1C(=O)c2ccccc2C1=O (configuration not stated),91,102% (inactive),91% (inactive),99.8% (inactive),104% (inactive),8.75% (inactive),94.8,104,0.77% (inactive),-10.7% (inactive),-11.7% (inactive),-13.3% (inactive),-0.14% (inactive),99.1% (inactive),97.7% (inactive),2.58% (inactive),1.34% (inactive)
COc1cc(C(O)c2nc3ccccc3n2C)cc(OC)c1OC (configuration not stated),91.5,100% (inactive),91.5% (inactive),99.8% (inactive),103% (inactive),9.33% (inactive),93.2,103,1.95% (inactive),-7.33% (inactive),-7.22% (inactive),-9.59% (inactive),-0.62% (inactive),94.1% (inactive),93.3% (inactive),0.78% (inactive),1.35% (inactive)
CCc1ccccc1NC(=O)c1cnc2n(c1=O)CCS2,90.5,90% (inactive),90.5% (inactive),95% (inactive),91.6% (inactive),3.48% (inactive),88.1,91.6,-1.33% (inactive),-4.26% (inactive),-7.06% (inactive),1.6% (inactive),3.48% (inactive),90.9% (inactive),97% (inactive),5.66% (inactive),1.32% (inactive)
CC1Cc2nc(SCC(=O)N3CCCc4ccccc43)n(C)c(=O)c2S1 (configuration not stated),97,91% (inactive),97% (inactive),84.8% (inactive),72% (inactive),20.9% (inactive),51.2,72,-4.27% (inactive),0.33% (inactive),-5.25% (inactive),-9.97% (inactive),-3.51% (inactive),76.1% (inactive),73.4% (inactive),6.46% (inactive),3.17% (inactive)
CCOC(=O)N1CCC(NC(=O)C2CCN(S(=O)(=O)c3cccc4cccnc34)CC2)CC1,90.5,97.5% (inactive),90.5% (inactive),97.6% (inactive),94.8% (inactive),-6.25% (inactive),101,94.8,-3.07% (inactive),-3.33% (inactive),-5.04% (inactive),3.31% (inactive),0.29% (inactive),91.4% (inactive),92.9% (inactive),1.81% (inactive),1.02% (inactive)
CC1(C)CC(=O)c2cnc(NC(=O)CCc3ccccc3)nc2C1,93,82% (inactive),93% (inactive),112% (inactive),90.2% (inactive),0.98% (inactive),89.2,90.2,-0.65% (inactive),-4.5% (inactive),-7.5% (inactive),-11.6% (inactive),1.81% (inactive),97.6% (inactive),101% (inactive),6.48% (inactive),1.27% (inactive)
N#CCCN1CCN(S(=O)(=O)c2ccc(S(=O)(=O)NC3CCCCC3)cc2)CC1,103,105% (inactive),103% (inactive),98.9% (inactive),100% (inactive),12.5% (inactive),87.5,100,-2.69% (inactive),3.67% (inactive),-1.9% (inactive),-5.03% (inactive),-0.74% (inactive),103% (inactive),97.8% (inactive),5.92% (inactive),1.02% (inactive)
CCOC(=O)N1CCN(c2cc(=O)n(-c3cccc(Br)c3)c(=O)[nH]2)CC1,99.5,108% (inactive),99.5% (inactive),94.4% (inactive),103% (inactive),17.2% (inactive),85.5,103,-3.2% (inactive),-1.8% (inactive),-9.72% (inactive),-24.3% (inactive),-2.79% (inactive),108% (inactive),93.5% (inactive),3.07% (inactive),3.14% (inactive)
Cc1cn2c(-c3ccc(Cl)cc3)nnc2s1,96,92.5% (inactive),96% (inactive),74.7% (inactive),95.2% (inactive),-3.87% (inactive),99.1,95.2,-3.87% (inactive),4.67% (inactive),-8.55% (inactive),16.2% (inactive),-0.6% (inactive),97.6% (inactive),90.3% (inactive),4.88% (inactive),2.66% (inactive)
CS(=O)(=O)NCCSCc1c(F)cccc1Cl,89.5,107% (inactive),89.5% (inactive),100% (inactive),102% (inactive),12.5% (inactive),89.7,102,0.4% (inactive),-8.06% (inactive),-2.46% (inactive),-2.41% (inactive),0.04% (inactive),96.2% (inactive),91.9% (inactive),1.27% (inactive),1.1% (inactive)
CC(=O)Nc1cccc(Oc2nc(C)cc(C)c2C#N)c1,96.5,106% (inactive),96.5% (inactive),94.1% (inactive),87.3% (inactive),-4.33% (inactive),91.7,87.3,-2% (inactive),0.5% (inactive),-17.1% (inactive),-19.5% (inactive),2.21% (inactive),107% (inactive),102% (inactive),0.78% (inactive),1.34% (inactive)
COc1cccc(-c2cc(C(=O)N3CCCCCC3)no2)c1,98.5,94% (inactive),98.5% (inactive),77.4% (inactive),85.9% (inactive),8.21% (inactive),77.7,85.9,-5.2% (inactive),2.83% (inactive),-12.5% (inactive),-18.2% (inactive),-0.05% (inactive),96.6% (inactive),90.9% (inactive),0.68% (inactive),0.305% (inactive)
